# Shown are actives, neighbours in structure and some others; about 1.5% of the full set was active somewhere.
# FEN1 inhibitor: qHTS Assay for the Inhibitors of Human Flap endonuclease 1 (FEN1). Recombinant FEN1 flap cleavage, fluorescence, 15 min. AID 588795, 2011. Potency, µM (highest dose often 114 µM), for inactives: at the top dose activity change, negative = inhibition, hits mostly inhibitors. P39748. actives 0.35% (n = 390,000); further: potency means the concentration at half of the fitted maximal effect; nearly all actives have a fitted effect of over 65% in size
#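 With each library titrated from low to high concentration, compounds met 10 nM FEN1 for 15 min at room temperature before 50 nM substrate was added; readings at 0 and 15 min fed four-parameter Hill curve fits.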
# BLM inh: qHTS Assay for Inhibitors of Bloom's syndrome helicase (BLM); recombinant BLM DNA unwinding, fluorescence dequenching; actives 0.2% (n = 350,000); AID 2528, 2010; Potency, µM (titrated, usually from 56.1 µM), for inactives: at the top dose activity change, negative = inhibition, most hits filed as inhibitors;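 further: potency means the concentration at half of the fitted maximal effect; plate controls were vehicle for no effect and no enzyme for full effect; nearly all actives have a fitted effect of over 35% in size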
# APE1 inh: qHTS Assay for Inhibitors of the Human Apurinic/apyrimidinic Endonuclease 1 (APE1); DNA repair nuclease/redox regulator APEX1 (Homo sapiens), P27695; recombinant APE1, TAMRA/BHQ-2 abasic DNA cleavage fluorescence; Potency, µM (series often up to 65.8 µM), without a hit: at the highest dose activity change, negative = inhibition, hits mostly inhibitors; actives 0.35% (n = 350,000);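 further: potency means the concentration at half of the fitted maximal effect; plate controls were vehicle for no effect and reference inhibitor for full effect; nearly all actives have a fitted effect of over 55% in size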
#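 APE1 at 0.75 nM preincubated 15 min at room temperature with compound. Reaction then started with 50 nM double-stranded THF-abasic substrate labelled with TAMRA/BHQ-2, and 525/598 nm fluorescence read kinetically. Activity taken as third-minus-first read difference, normalized to DMSO and NSC13755 controls.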
# PI5P4Ka inh: qHTS for Inhibitors of phosphatidylinositol 5-phosphate 4-kinase (PI5P4K). Phosphatidylinositol 5-phosphate 4-kinase type-2 alpha (Homo sapiens), P48426. PI5P4Kalpha enzyme, ADP-Glo luminescence, 60 min; stronger effect = lower value. max response, %. actives 1.2% (n = 330,000). AID 652105, 2013; active means max response of -50% or lower; inconclusive means between -30% and -50%; inactive means -30% or higher; further: value at the top dose of about 77 µM
#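 PI5P4Kalpha ADP-Glo assay; 5 microM ATP final; 60 min RT reaction; HEPES pH 7.4/EGTA/CHAPS, 5% DMSO; controls lacking substrate or enzyme; luminescent end-point.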
# GCN5L2 inh: qHTS Assay for Inhibitors of GCN5L2 | Potency, µM (doses to about 58.9 µM), without a hit: at the top dose activity change, negative = inhibition, most hits filed as inhibitors | AID 504327, 2011 | GCN5L2 HAT assay, ThioGlo1 CoA-SH fluorescence | actives 0.21% (n = 390,000); further: potency means the concentration at half of the fitted maximal effect
#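 Compounds, pin-transferred from DMSO stocks, meet 20nM GCN5L2 for 15 min before the reaction begins with H3(1-25) peptide (75uM) and acetyl-CoA (70uM). Thiol-reactive ThioGlo1 reports CoA release over 20 min at room temperature.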
# RECQ1 helicase: qHTS Assay for Inhibitors of RecQ-Like Dna Helicase 1 (RECQ1); Potency, µM (series often up to 57.3 µM), without a hit: at the top dose activity, negative = inhibition, usual class: inhibitors; AID 2549, 2010; ATP-dependent DNA helicase Q1 (Homo sapiens), P46063; actives 0.54% (n = 240,000); RECQ1 DNA unwinding, red fluorescence kinetic read;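 further: potency means the concentration at half of the fitted maximal effect; plate controls were vehicle for no effect and no enzyme for full effect; nearly all actives have a fitted effect of over 30% in size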
# Target sequence (P46063 whole entry, looked up): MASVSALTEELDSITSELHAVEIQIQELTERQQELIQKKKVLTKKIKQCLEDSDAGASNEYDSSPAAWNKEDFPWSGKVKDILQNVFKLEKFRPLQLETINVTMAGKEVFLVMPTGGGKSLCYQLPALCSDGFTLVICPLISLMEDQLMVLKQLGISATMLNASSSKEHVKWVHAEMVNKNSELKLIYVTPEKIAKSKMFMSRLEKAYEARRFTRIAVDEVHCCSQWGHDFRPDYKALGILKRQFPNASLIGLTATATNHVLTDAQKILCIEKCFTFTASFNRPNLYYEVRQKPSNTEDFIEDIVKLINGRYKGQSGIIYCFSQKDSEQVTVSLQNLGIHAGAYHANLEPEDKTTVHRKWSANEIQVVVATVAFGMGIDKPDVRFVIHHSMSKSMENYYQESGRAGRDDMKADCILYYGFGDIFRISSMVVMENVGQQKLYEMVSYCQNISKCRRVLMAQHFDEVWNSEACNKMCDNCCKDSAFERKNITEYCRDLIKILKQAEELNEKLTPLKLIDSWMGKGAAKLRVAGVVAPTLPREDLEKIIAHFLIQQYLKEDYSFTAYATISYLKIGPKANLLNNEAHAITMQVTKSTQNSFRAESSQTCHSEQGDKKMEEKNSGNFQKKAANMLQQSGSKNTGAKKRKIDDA
#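 RECQ1T1 50 nM; forked duplex (20 bp + 30-nt ss tails) 200 nM, ATP 2 mM final; pH 8.0, 2 mM MgCl2, 2.5 ug/ml poly(dI-dC); 15 min compound preincubation; discontinuous kinetic read over 2 h at RT.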
# Starred values were filed as active, the others as inactive; i = inactive; u = inconclusive; x = no result given; [ ] = dose if it differs, or a comment. Unless noted, the call rests on the fitted dose curve; in most records, active means well fitted curve in the direction sought with a large enough effect; inconclusive means small, poorly fitted or top-dose-only effect, or another doubt; inactive means no such curve, though single readings can be large; an effect the other way counts as inactive or inconclusive. Unless noted, on the % scale 0 is the no-effect control and ±100 the full control effect.
SMILES,FEN1 inhibitor,BLM inh,APE1 inh,PI5P4Ka inh,GCN5L2 inh,RECQ1 helicase
CCN(CC)c1ccc(/C=C/c2ccnc3ccccc23)cc1,-10%,x,x,x,x,x
O=C(COC(=O)c1ccc(NS(=O)(=O)c2cccs2)cc1)Nc1nc2c(F)c(F)c(F)cc2s1,-32%,-16%,u,-90*,-13%,u
O=C(COc1ccccc1C(=O)Nc1cccnc1)Nc1ccc(Br)cc1,5%,x,x,x,x,x
COc1ccccc1-c1cc(=O)c2cc(O)ccc2o1,x,1%,11%,x,x,-1%
Cc1ccc2[nH]c(=O)c(CN(Cc3ccccc3)Cc3nnnn3Cc3ccco3)cc2c1,-4%,x,x,x,x,x
CCOC(=O)N1CCc2c(sc3nc[nH]c(=O)c23)C1,-1%,-1%,15%,-8,-19%,-11%
CCCN1CNc2c(c(=O)[nH]c(=S)n2CCc2ccccc2OC)C1,-5%,x,x,x,x,x
COc1ccc2ccccc2c1C1CC(=O)N2CN(C)CSC2=C1C#N (stereo not drawn),0%,-1%,-1%,-84*,22µM*,-4%
Cc1cc(C)c2c(=O)n(CC(=O)N3CCC(N4CCCCC4)CC3)sc2n1,u,-4%,23%,-81*,32µM*,1%
NC1=NC(=O)/C(=C\c2ccc(O)c([N+](=O)[O-])c2)S1,-1%,0%,-1%,-79*,-11%,-11%
CCCc1c(-c2ccc(O)cc2)nn(-c2ccc(O)cc2)c1-c1ccc(O)cc1,-2%,-10%,12%,-53*,-20%,-36%
COc1ccc(NC(=O)c2ccc(N3C(=O)C4CC=C(Cl)CC4C3=O)cc2)cc1 (stereo not drawn),9%,-4%,1%,-51*,-4%,x
N#Cc1c(-c2cccnc2)c2c([nH]c1=S)CCCC2,5%,0%,11%,-95*,-12%,-3%
O=[N+]([O-])c1cccc(/C=N\N=C2c3ccccc3-c3ccccc32)c1O,-22%,-4%,7%,-54*,26%,-8%
COc1cc2c(C#N)c(N3CCCC3)nc(N)c2c(N)n1,u,u,9%,-22,-3%,-9%
COc1cc(N=Nc2cccc(S(N)(=O)=O)c2)c2ccccc2c1N,45µM*,4µM*,u,-29,-10%,i
CC[N+](C)(C)c1ccc(/C=C/c2ccnc3ccccc23)cc1,40µM*,x,x,x,x,x
CC1(c2ccc(OCC#N)cc2)C=C(c2ccc(OCC#N)cc2)n2nc(C(F)(F)F)nc2N1 (stereo not drawn),-13%,-13%,-1%,-4,-4%,i
COc1cc(OC)cc(-c2c(-c3cccs3)c3cc(-c4cc(OC)c(OC)c(OC)c4)ccc3n2C)c1,-15%,x,-15%,10,-12%,x
O=C1C=CC(=O)N1c1ccc(-c2nc3ccccc3o2)cc1,x,x,x,-60*,x,x
Cc1ccccc1NC(=O)CSc1[nH]c(=O)cc(C)c1C#N,u,2%,-4%,-56*,-10%,i
COC1=C(N)C(=O)c2nc(-c3nc(C(=O)O)c(C)c(-c4ccc(OC)c(OC)c4O)c3N)ccc2C1=O,4µM*,3.5µM*,-10%,-12,49%,-17%
CN(C)C1CCN(CCCOc2ccc(-c3ccc(C#N)cc3)cc2)C1 (stereo not drawn),x,5%,-6%,x,3%,2%
O=C1c2cccc(NCCNCCO)c2C(=O)c2cccc(NCCNCCO)c21,4µM*,x,x,-17,x,x
CCC(C)C(N)C(=O)NC(CC(N)=O)C(=O)NC(CC(C)C)C(=O)NC(CCCCN)C(=O)NC(C)C(=O)NC(CC(C)C)C(=O)NC(C)C(=O)NC(C)C(=O)NC(CC(C)C)C(=O)NC(C)C(=O)NC(CCCCN)C(=O)NC(CCCCN)C(=O)NC(C(=O)NC(CC(C)C)C(N)=O)C(C)CC (stereo not drawn),x,0%,-9%,x,-15%,-10%
SMILES,FEN1 inhibitor,BLM inh,APE1 inh,PI5P4Ka inh,GCN5L2 inh,RECQ1 helicase
O.O.O.O.O.O.O.O=S(=O)([O-])[O-].[Co+2],x,8.9µM*,u,x,u,16µM*
O=C(C[n+]1ccccc1Br)c1ccc2c(c1)CCCC2,-21%,x,x,x,x,x
O=S(=O)(c1cccc(F)c1)N1CCN(c2nc(-c3cccs3)nc3ccccc23)CC1,-5%,x,x,x,x,x
COc1cccc2nc(-c3cccs3)nc(NN3C(=O)C=C(C)C3=O)c12,x,-4%,10%,x,x,-6%
CCOC(=O)c1c(NC(=O)/C=C\C(=O)O)sc(C)c1-c1ccccc1,-4%,-1%,-1%,u,-1%,i
N=C1C(c2nc(-c3cccc([N+](=O)[O-])c3)cs2)=C(O)CN1NC(=O)c1ccco1,-21%,-1%,0%,-55*,-6%,i
Cc1ccc(NC(=O)N/C=C/c2ccco2)c(C)c1,u,0%,28%,x,2%,-2%
C#CCOCCOCCOCCNc1nc(N2CCN(C(=O)C(Cc3cc4ccccc4[nH]3)n3cc(C(N)C(C)CC)nn3)CC2)nc(N2CCN(C(=O)C(Cc3cc4ccccc4[nH]3)n3cc(C(N)C(C)CC)nn3)CC2)n1 (stereo not drawn),u,-6%,7%,-52*,0%,u
COc1ccccc1C1=Nn2c(nnc2-c2ccccc2C)SC1,x,-1%,-7%,x,x,8%
Cc1ccc(/C=C2\SC(=S)N(NS(=O)(=O)c3ccc(C)cc3)C2=O)cc1,-10%,2%,-10%,-20,u,x
Cn1c(=O)c(CCc2ccccc2)nc2cnc(N3CCNCC3)nc21,x,-1%,5%,x,u,10%
O=C(N/N=C/c1c[nH]c2ccccc12)c1cc(-c2ccc3ccccc3c2)n[nH]1,-13%,-10%,4%,-57*,7%,1%
CC(=O)N/C(=C/c1ccccc1)c1ccncc1,15%,x,x,x,x,x
CN(Cc1ccccc1)C(=O)c1ccco1,-3%,-7%,4%,4,-7%,i
CCOC(=O)C1=C(C)N(CCCC(=O)O)C(=O)NC1c1ccccc1 (stereo not drawn),-10%,x,x,-57*,x,x
Cc1ccc(CSc2nnc(SCC(=O)N/N=C/C=C/c3ccco3)s2)cc1,-9%,u,35µM*,u,-19%,-26%
CN(C)C(=O)Nc1ccc(Oc2ccc(Cl)cc2)cc1,x,-3%,u,x,-12%,8%
C/C(=N\OCc1nc2ccccc2c(=O)n1/N=C/c1cc([N+](=O)[O-])ccc1O)c1ccccc1,-30%,-11%,-4%,-54*,-19%,-26%
S=c1ccss1,x,1%,-3%,x,25µM*,-5%

# High-throughput results (PubChem)
